# Biological target: SLTM (Homo sapiens, UniProt Q9NWH9)
# Assay: protein domain microarray probed with biotinylated miRNA; Domain array: 20 mM Tris-HCl pH 7.4, 200 mM KCl, 0.2 mM EDTA, 0.05% NP40, 2 ug/ul heparin, overnight 4 C. ORF array: PBS pH 7.0 with RNase inhibitor, 100 ng RNA; high values mean tight binding
# Settings: ssRNA
# Sequence of SLTM (Q9NWH9 360-485): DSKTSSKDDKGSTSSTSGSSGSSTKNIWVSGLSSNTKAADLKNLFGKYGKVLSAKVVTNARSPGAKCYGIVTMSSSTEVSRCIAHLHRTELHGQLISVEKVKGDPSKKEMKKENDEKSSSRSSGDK
row,Sequence,binding signal [fluorescence intensity]
1,AGAGGUAGUAGGUUGCAUAGUU,123
2,UGAGGUAGUAGGUUGUGUGGUU,305 ± 14.8
3,UAGCUUAUCAGACUGAUGUUGA,33.6 ± 0.863
4,UGAGGUAGUAGGUUGUAUAGUU,57.9 ± 0.728
5,CAGUGCAAUGAUGAAAGGGCAU,123 ± 2.81
6,UGAGGUAGUAGGUUGUAUGGUU,141.8 ± 1.03

# Reference: article PMC11574364
